Compound activity deposited in PubChem BioAssay by several laboratories.
697 NFkB inh: inhibitors of PMA/ionomycin-induced NF-kB reporter, 697 cells, primary screen, B-cell NF-kB inhibitor project, cell-based, luminescence, uHTS; 0.33% of 330,000 active; inhibition, % at 4 µM; AID 435022, 2010; 697 B-cell NF-kB luciferase reporter, 16 h; in the data active means inhibition above about 35%
Gli-Sufu block: Gli-Sufu pathway antagonists, primary screen, luciferase luminescence, Sufu-KO-LIGHT cells, uHTS. Sufu-KO-LIGHT fibroblasts, Gli luciferase reporter luminescence. inhibition, % at 5 µM. 0.74% of 340,000 active. AID 588413, 2011;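 active means inhibition above about 55%, limit read from the data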;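 further: 0% = DMSO-treated cells and 100% = wells with medium but no cells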
GalR3 antag: GalR3 antagonists in HEK293 cells, primary screen, cell-based, fluorescence readout; 0.44% of 360,000 active; AID 651719, 2012; inhibition, % at 3 µM; HEK293 GalR3-CNG cAMP membrane potential fluorescence; galR3 body fused to GalR1 C-terminus;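 active means inhibition above the screen-wide average plus 3 SD, cut at about 13% in these data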;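 further: forskolin and galanin both at EC90 stimulate the cells; cAMP rise reported by CNG channel membrane potential dye signal; 0% = forskolin plus galanin with DMSO and 100% = forskolin alone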
Target sequence (O60755 1-299 limits assumed): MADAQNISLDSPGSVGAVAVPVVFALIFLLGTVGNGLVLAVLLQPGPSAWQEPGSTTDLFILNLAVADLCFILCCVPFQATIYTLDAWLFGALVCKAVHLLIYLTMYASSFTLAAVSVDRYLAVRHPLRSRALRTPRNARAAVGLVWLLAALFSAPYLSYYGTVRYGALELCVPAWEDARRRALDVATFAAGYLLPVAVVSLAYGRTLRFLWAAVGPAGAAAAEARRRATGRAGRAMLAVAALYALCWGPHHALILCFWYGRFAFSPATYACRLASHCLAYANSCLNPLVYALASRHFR
NR2F2 inh: NR2F2 transcriptional activity inhibitors, primary screen, cell-based, luciferase reporter, HEK293T, luminescence | inhibition, % at 8.6 µM | 0.7% of 370,000 active | HEK293T NGFI-A luciferase reporter | AID 686940, 2013 | COUP transcription factor 2 (Homo sapiens), P24468;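 active means inhibition above a per-plate cutoff, mean inhibition of test wells between control levels plus 3 SD, cut at about 38% in these data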;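 further: cells cotransfected with COUP-TFII expression vector driving the NGFI-A reporter; 0% = median of COUP-TF2 test wells and 100% = reporter-only cells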
Target sequence (P24468 whole entry, looked up): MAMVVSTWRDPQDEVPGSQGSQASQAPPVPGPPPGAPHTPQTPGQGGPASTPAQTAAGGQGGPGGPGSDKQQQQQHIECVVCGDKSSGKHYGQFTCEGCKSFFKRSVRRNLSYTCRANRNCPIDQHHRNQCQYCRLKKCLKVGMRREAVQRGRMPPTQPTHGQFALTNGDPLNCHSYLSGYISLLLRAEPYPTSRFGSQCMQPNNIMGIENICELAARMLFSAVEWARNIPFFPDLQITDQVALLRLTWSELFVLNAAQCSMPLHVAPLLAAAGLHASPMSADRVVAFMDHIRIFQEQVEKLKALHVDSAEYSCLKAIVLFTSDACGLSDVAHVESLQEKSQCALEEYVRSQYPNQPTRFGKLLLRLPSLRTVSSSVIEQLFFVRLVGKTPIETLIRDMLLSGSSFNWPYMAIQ
Jurkat NFkB inh: inhibitors of induced NF-kB luciferase reporter, primary screen, TCR NF-kB activation inhibitor project, cell-based, luminescence, uHTS; inhibition, % at 4 µM; AID 435003, 2010; Jurkat, PMA/ionomycin-induced NF-kB luciferase reporter; 0.53% of 330,000 active; in the data active means inhibition above about 50%
Gli antag conf: Gli-SUFU pathway antagonists, confirmation, single concentration, luciferase luminescence, Sufu-KO-LIGHT cells. shares compounds with Gli-Sufu block. Gli luciferase reporter. inhibition, % at 5 µM. AID 602428, 2012. 40% of 2,500 active;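 active means mean inhibition at 5 µM reaching about 45%, limit read from the data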;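 further: plate controls were DMSO-treated cells for no effect and wells lacking cells for full effect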
SufuKO cytotox: cytotoxicity in Sufu-KO-LIGHT cells, confirmation, cytotoxicity control for Gli-SUFU antagonist project, cell-based, ATP luminescence, single concentration | shares compounds with Gli-Sufu block | cytotoxicity, % at 5 µM | 32% of 2,500 active;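 active means mean cytotoxicity at 5 µM above about 25%, limit read from the data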;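 further: cells exposed to compound overnight for roughly 16 to 18 hours; plate controls were DMSO wells with cells for no effect and medium without cells for full effect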
Wnt3a counter: Wnt3a reporter signal inhibition, confirmation, counter-screen for Gli-SUFU antagonist project, Wnt-LIGHT cells, luminescence, single concentration; Wnt3a-driven luciferase reporter; shares compounds with Gli-Sufu block; AID 651995, 2013; 20% of 2,500 active; inhibition, % at 6.25 µM;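 active means mean inhibition above about 25%, limit read from the data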
The depositor's hits bear a star; . = no result shown. Rows were chosen to be rich in hits. Some 2% of all compounds tested hit in one or more screens of this group.

SMILES	697 NFkB inh	Gli-Sufu block	GalR3 antag	NR2F2 inh	Jurkat NFkB inh	Gli antag conf	SufuKO cytotox	Wnt3a counter
Cc1cc(-c2ccc(C)c(S(=O)(=O)NCCCN3CCN(c4ccccc4F)CC3)c2)on1	-32.7	56.2*	-6.8	31.3	-0.5	39.1	12.8	-0.5
Cc1ccc(-c2nnc(SCc3ccc([N+](=O)[O-])cc3)n2-c2ccccc2)cc1	.	.	.	18.0	.	.	.	.
Cc1ccc(COc2ccc(/C=N/NC(=O)c3nnn(-c4nonc4N)c3COc3ccc(F)cc3)cc2)cc1	-14.7	-9.7	-0.9	-3.0	-92.0	.	.	.
Cc1cc2cc(CNC(=O)c3ccc(C)c([N+](=O)[O-])c3)ccc2[nH]1	16.7	58.0*	.	2.7	7.0	28.9	25.9*	-62.1
CCCCC(=O)Nc1cc([N+](=O)[O-])ccc1Cl	8.1	92.4*	-0.9	11.5	9.3	13.8	11.4	32.6*
CCN(CC)C1=CC(=[N+]2CCCC2)CC(C)(C)C1	-0.8	79.4*	1.3	34.1	46.0	81.7*	31.6*	47.8*
COC(=O)c1cc(-c2cnc(OC)nc2OC)c(=O)n2c1CCC2	.	.	.	-4.4	.	.	.	.
Cc1ccc2sc(NC(=O)CN3C(=O)CCC3=O)nc2c1C	15.2	57.1*	0.7	1.9	12.0	17.4	19.3	-15.8
Clc1ccc(-c2nnc(SCc3cccc4ccccc34)n2-c2ccc(Cl)cc2)cc1	.	.	.	7.8	.	.	.	.
COc1ccc(S(=O)(=O)N2CCCCC2)cc1NC(=O)Cc1c[nH]c2ccccc12	11.8	2.1	-11.2	-0.2	1.2	.	.	.
Cc1ccccc1N(C)C(=O)C1CCCN1S(=O)(=O)c1cccc2cccnc12 (stereo not given)	.	.	.	-4.5	.	.	.	.
c1ccc2c(Nc3ccc4c(c3)OCCO4)c3c(nc2c1)CCCC3	-29.7	52.4	-3.3	3.9	12.4	31.7	-2.1	-23.8
CCc1ccc(C(CNC(=O)c2ccc3c(=O)n(-c4ccccc4F)c(=S)[nH]c3c2)N(C)C)cc1 (stereo not given)	-1.2	58.6*	-7.3	21.4	-4.5	28.9	5.0	0.9
Cc1cc(=O)oc2cc(O)cc(O)c12	.	-1.1	-0.7	-4.6	.	.	.	.
CN1/C(=C\C(=O)COC(=O)c2ccc(O)c(O)c2)C(C)(C)c2ccccc21	-24.1	64.9*	-4.7	16.0	20.9	64.3*	25.6*	75.4*
O=C1CCCC(O)=C1C=NCc1ccccc1	7.6	58.4*	3.8	-5.4	-7.2	32.4	4.0	-4.3
O=C(OCc1ccccc1F)c1cc([N+](=O)[O-])ccc1N1CCOCC1	-20.3	-10.2	-2.7	-3.1	-19.6	.	.	.
COc1cc(NC(=O)C2CCCN(S(=O)(=O)c3ccc(Br)s3)C2)cc(OC)c1 (stereo not given)	.	.	.	13.7	.	.	.	.
Cc1ccc(S(=O)(=O)Nc2ccc(-c3nc4ccc(C)cc4s3)cc2)cc1	-16.6	.	9.0	7.6	0.9	.	.	.
CN1CCN(c2ccc3c(c2)Oc2ccccc2CN(Cc2cn(Cc4ccc(C(F)(F)F)cc4)nn2)S3(=O)=O)CC1	.	.	.	0.6	.	.	.	.
CCCc1cc(=O)oc2c3c(cc(OCC(=O)N[C@@H](C)C(=O)O)c12)OC(C)(C)CC3	8.1	14.1	-10.5	-13.7	-25.5	.	.	.
O=C(COc1ccc2c3c(c(=O)oc2c1)CCCC3)NCCCN1CCOCC1	3.1	94.5*	-1.6	4.2	-3.9	20.4	23.9	-58.8
COC(=O)c1cc(C(=O)c2ccccc2)n2c(=O)/c(=C\N(C)C)sc12	32.3	-1.6	-2.8	9.1	9.7	.	.	.
CC1Cn2c(CCc3ccccc3)nnc2S1 (stereo not given)	3.3	53.6	-0.5	11.4	15.1	19.4	1.5	-7.2
COc1ccc(-c2coc3c(C(=O)NCCN4CCOCC4)cccc23)c(C)c1	.	.	-5.8	21.1	.	.	.	.
SMILES	697 NFkB inh	Gli-Sufu block	GalR3 antag	NR2F2 inh	Jurkat NFkB inh	Gli antag conf	SufuKO cytotox	Wnt3a counter
CCCCC(=O)Nc1nc(C)c(-c2csc(Nc3ccccc3OC)n2)s1	14.6	-1.1	-3.9	3.7	17.6	.	.	.
Cc1ccc2c(c1)C=CC(C#N)N2C(=O)Oc1ccccc1 (stereo not given)	.	.	-6.5	-0.2	.	.	.	.
Cc1ccc(S(=O)(=O)NCCC(=O)N2CCCCCCC2)cc1	0.7	95.5*	-1.8	10.8	-8.9	12.5	1.2	-10.9
Cc1ccc(S(=O)(=O)N(C)C)cc1NC(=S)NC(C)CCC(C)C (stereo not given)	-5.5	56.0*	-3.0	4.2	6.2	20.2	19.8	-64.4
COc1cccc(C(=O)Nc2ccc3[nH]ncc3c2)c1	-45.3	-63.6	-9.3	-23.8	-69.8	.	.	.
COC(=O)C[C@H]1CC[C@H]2[C@@H](COc3ccc(NC(=O)Nc4ccccc4)cc3C(=O)N2C)O1	.	.	.	-3.7	.	.	.	.
O=C(COc1ccc([N+](=O)[O-])cc1)NNC(=O)Nc1ccc([N+](=O)[O-])cc1	13.4	97.9*	-4.1	-8.3	-3.0	-1.0	-10.1	-1.8
C=CCN1C(=O)/C(=C\c2ccc(Cl)cc2)N=C1SCC(=O)NCCC	-3.7	55.9*	0.9	13.6	18.4	16.9	20.3	10.1
COC(=O)[C@]12C[C@H](CC(=O)NCc3ccc(OC)c(OC)c3)C(=O)N(Cc3cccc4ccccc34)C1=C[C@H](C(C)C)O[C@@H]2C1CC1	.	.	.	13.1	.	.	.	.
FC(F)(F)c1ccc(Cl)c(CN2CCN(c3ncc(Cc4ccccc4)cn3)CC2)c1	.	.	-5.4	0.5	.	.	.	.
CN1/C(=C\C(=O)COC(=O)CNC(=O)c2ccc3ccccc3c2)C(C)(C)c2ccccc21	-9.8	51.4	-1.7	12.3	-2.7	46.5*	14.4	8.3
COc1ccc(-c2ccc(C(=O)NCc3ccc(F)c(F)c3)c3occc23)c(C)c1	.	.	-3.5	16.5	.	.	.	.
COC(=O)[C@]12C[C@H](CC(=O)N3CCSCC3)C(=O)N(Cc3ccco3)C1=C[C@H](C1CCCC1)O[C@@H]2C	.	.	.	5.3	.	.	.	.
Nc1ccc2oc(-c3ccc4nc[nH]c4c3)nc2c1	-157.8	-43.7	6.7	3.4	-80.0	.	.	.
CCCn1c(NC(=O)c2ccccc2)nc2ccccc21	-74.6	-10.3	-4.8	-13.2	-35.4	.	.	.
